The whole screen tested about 2,000 compounds, of which about 250 (12%) were called active. For the sample, actives were picked, then their nearest neighbours and some compounds at random. Values without a mark were called inactive. Cut-off read from the data, not from the text of the source: active = hERG blockade below about -20% or above about 20%; inactive = in between.

Chain of Voltage-gated inwardly rectifying potassium channel KCNH2 (Homo sapiens) (Q12809 whole entry, looked up): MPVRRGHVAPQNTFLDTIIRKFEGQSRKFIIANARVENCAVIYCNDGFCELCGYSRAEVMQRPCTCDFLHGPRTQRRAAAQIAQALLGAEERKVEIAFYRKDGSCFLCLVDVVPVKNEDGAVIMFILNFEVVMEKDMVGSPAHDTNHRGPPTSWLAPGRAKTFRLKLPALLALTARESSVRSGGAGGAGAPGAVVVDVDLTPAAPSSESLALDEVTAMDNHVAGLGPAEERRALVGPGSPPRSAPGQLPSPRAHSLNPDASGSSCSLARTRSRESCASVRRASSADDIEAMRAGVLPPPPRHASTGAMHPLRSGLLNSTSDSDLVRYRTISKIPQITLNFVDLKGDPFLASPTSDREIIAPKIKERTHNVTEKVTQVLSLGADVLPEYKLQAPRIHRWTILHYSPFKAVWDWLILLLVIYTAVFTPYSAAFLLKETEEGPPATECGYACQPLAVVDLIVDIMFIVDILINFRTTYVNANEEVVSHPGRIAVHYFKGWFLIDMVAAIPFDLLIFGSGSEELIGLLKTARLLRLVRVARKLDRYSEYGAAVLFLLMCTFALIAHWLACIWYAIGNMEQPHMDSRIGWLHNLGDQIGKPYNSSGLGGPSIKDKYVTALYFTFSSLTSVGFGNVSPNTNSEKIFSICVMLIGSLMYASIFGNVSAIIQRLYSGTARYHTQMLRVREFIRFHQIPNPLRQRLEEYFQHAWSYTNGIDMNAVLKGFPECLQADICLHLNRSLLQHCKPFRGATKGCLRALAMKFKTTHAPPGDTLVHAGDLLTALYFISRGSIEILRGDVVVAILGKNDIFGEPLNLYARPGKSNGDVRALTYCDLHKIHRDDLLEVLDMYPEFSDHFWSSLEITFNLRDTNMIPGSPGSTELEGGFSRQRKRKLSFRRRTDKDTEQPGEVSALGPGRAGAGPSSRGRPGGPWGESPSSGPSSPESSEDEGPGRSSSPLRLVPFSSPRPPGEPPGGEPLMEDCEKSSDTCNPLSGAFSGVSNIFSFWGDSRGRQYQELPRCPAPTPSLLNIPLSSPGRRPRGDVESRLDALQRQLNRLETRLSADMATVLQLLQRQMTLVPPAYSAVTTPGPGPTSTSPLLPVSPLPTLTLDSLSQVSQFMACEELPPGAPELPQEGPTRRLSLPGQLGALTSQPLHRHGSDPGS

This experiment has as its target Voltage-gated inwardly rectifying potassium channel KCNH2 (Homo sapiens) (UniProt Q12809). Description: modulators of KCNH2 ion channel function, cellular (AID 376).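 Note: 0% = buffer alone and 100% = reference blocker.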 As to conditions: hERG-expressing cells, channel activity single-concentration screen; concentration not given here.
On to `O=C(Nc1cccc2ccccc12)c1ccccc1`, for which the hERG blockade was -30.7% (active).

In the case of `c1ccc(CCNCc2ccco2)nc1`, the hERG blockade was -7.49%.

`FC(F)(F)c1cccc(-c2nc3nc(Cl)c(Cl)nc3[nH]2)c1`: the hERG blockade was -24% (active).

Regarding `CC1OC(CC(=O)O)Cc2c1c(O)c1c(O)cc(-c3cc(=O)c4c(=O)c5c(c(=O)c=4c3=O)CC(CC(=O)O)OC5C)c(O)c1c2O` (stereo not given), the hERG blockade was 14.9%.

For `CC(C)Oc1cc(O)c2c(c1)OCC=C2CCC(=O)O`, the hERG blockade was 16%.

As to `Clc1ccc(CSc2ncnc3c2ncn3C2CCCCO2)cc1` (stereo not given), the hERG blockade was 24.5% (active).

On to `Cc1[nH]c2ccccc2c1-c1cc(-c2cc(-c3c(C)[nH]c4ccccc34)on2)no1`, for which the hERG blockade was -7.59%.

Turning to `ON(CCc1ccncc1)Cc1ccccc1`, the hERG blockade is -10.6%.

As for `c1cncc(CNc2ncn[nH]2)c1`, the hERG blockade is -6.56%.

Consider `CC(OP(=O)(O)O)C(N)C(=O)O` (stereo not given), for which the hERG blockade was -6.12%.

For the compound `O=[N+]([O-])c1ccc2ncccc2c1CCc1c([N+](=O)[O-])ccc2ncccc12`, the hERG blockade is 2.28%.

Consider `NC(N)=NNC(=O)C(=O)O`, for which the hERG blockade was -3.63%.

For the compound `Cc1cc(N)c2cc(NC(=O)Nc3ccc4nc(C)cc(N)c4c3)ccc2n1`, the hERG blockade was 1.21%.

For the compound `CN(C)CCCN1c2ccccc2Sc2cnccc21`, the hERG blockade is 73.5% (active).

For the compound `c1ccc(SC(Sc2ccccc2)c2ccc3c(c2)OCO3)cc1`, the hERG blockade was 15.6%.

Consider `CN1C2CCC1CC(OC(c1ccccc1)c1ccccc1)C2` (stereo not given), for which the hERG blockade is 44.2% (active).

For `CC(CC(=O)O)C(C(=O)O)C(=O)O` (stereo not given), the hERG blockade is 2.78%.

As for `O=C1c2ccccc2C(=O)c2c(NC3CCCCC3)ccc(Nc3ccc(S(=O)(=O)O)cc3)c21`, the hERG blockade is 16.1%.

Consider `CN(C)Cc1cc(C(C)(C)C)ccc1-c1ccc(C(C)(C)C)cc1CN(C)C`, for which the hERG blockade was 17.8%.

Turning to `Cc1cc(N)c2cc(OCCOc3ccc4nc(C)cc(N)c4c3)ccc2n1`, the hERG blockade was 38.9% (active).

`COc1ccc(C=NNC(=O)O)cc1`: the hERG blockade is -2.22%.

With `N#CCCSC(=S)C1CCCC1=N` (stereo not given), the hERG blockade is 14.7%.

With `NS(=O)(=O)c1ccc(N=Nc2c(O)c(C(=O)O)cc3ccccc23)cc1`, the hERG blockade is 22.9% (active).

Consider `CC1CC2C3CCC4=CC(=O)C=CC4(C)C3(F)C(O)CC2(C)C1(O)C(=O)COP(=O)(O)O` (stereo not given), for which the hERG blockade was -1.33%.

For the compound `NC(=S)SCCC(=O)O`, the hERG blockade was 0.17%.

On to `COc1ccc2nccc(SCC(=O)O)c2c1`, for which the hERG blockade was -9.78%.

Consider `Clc1ccc(CSCCc2ccncc2)cc1Cl`, for which the hERG blockade was 14.8%.

With `Cc1ccc(C(C#N)=Cc2cccc([N+](=O)[O-])c2)cc1`, the hERG blockade is 11.7%.

On to `O=C(O)C1CCCN1Cc1c[nH]c2ccccc12` (stereo not given), for which the hERG blockade is -17.1%.

For `O=CN1CCN(CC(O)CN2CCCCC2)CC1` (stereo not given), the hERG blockade was -4.54%.

Consider `Cc1c2cnccc2c(C)c2c1c1ccccc1n2CCOC(=O)c1ccccc1`, for which the hERG blockade is 17.4%.

Regarding `O=C(O)c1c[nH]c2cc(OCc3ccccc3)ccc2c1=O`, the hERG blockade was 6.26%.

Turning to `O=C(O)C(Cc1ccc(O)c([N+](=O)[O-])c1)N1C(=O)c2ccccc2C1=O` (stereo not given), the hERG blockade was -10.2%.

For the compound `O=C(NCCO)c1ccc(Cl)cc1`, the hERG blockade is 5.8%.

As for `CC12CCC(=O)C=C1CCC1C2C(O)CC2(C)C(c3csc(-c4ccccc4)n3)CCC12` (stereo not given), the hERG blockade is -6.87%.

Regarding `NCOC(=O)Cc1ccc(Br)cc1`, the hERG blockade was -16.9%.

Take `CC(CCC(=O)O)(c1cc(Br)c(O)c(Br)c1)c1cc(Br)c(O)c(Br)c1`: the hERG blockade was 5.39%.

For the compound `CC1(C)C2CCC1(C)C(OC(=O)C=Cc1ccccc1)C2` (stereo not given), the hERG blockade is -7.8%.

As for `CCOC(=O)C1=C(C)NC(=O)NC1c1coc2cc(C)cc(C)c2c1=O` (stereo not given), the hERG blockade is -8.18%.

`Cc1cccc2cc3ccc4ccccc4c3cc12`: the hERG blockade is 11.1%.

As for `O=c1ccc(-c2ccccc2)n[nH]1`, the hERG blockade is 17.2%.

As for `CC(=O)Nc1ccc(S(=O)(=O)N=S(C)C)cc1`, the hERG blockade is 14.2%.

Turning to `CNCC(Cl)=NS(=O)(=O)c1ccc(C)cc1`, the hERG blockade was 2.08%.

`C[N+]1(C)CCc2cc(O)c(O)cc2C1Cc1ccc(O)c(O)c1` (stereo not given): the hERG blockade was -10.5%.

Turning to `CN(C)CCCN1c2ccccc2Sc2ccc3ccccc3c21`, the hERG blockade is 112% (active).

Turning to `CN1CCCN(C)C1c1cc([N+](=O)[O-])ccc1O`, the hERG blockade was 11.9%.

As for `CN1CCCCC1CCN1CCCCC1` (stereo not given), the hERG blockade was 1.07%.

Regarding `CC(C)(CC1(C)NC(=O)NC1=O)OCc1ccccc1` (stereo not given), the hERG blockade was -10.8%.

In the case of `NS(=O)(=O)c1ccc(N=Nc2cc3ccccc3c(C(=O)O)c2O)cc1`, the hERG blockade was 33.3% (active).

Regarding `Cc1c(Cl)cc(C(C)(C)C)c(O)c1Cc1c(C)c(Cl)cc(C(C)(C)C)c1O`, the hERG blockade is 0.223%.

For the compound `NCC(O)CSCc1ccc(Cl)cc1` (stereo not given), the hERG blockade is -14.3%.

For `Cn1c(=O)c2c(nc(C(=N)SCC(=O)O)n2C)n(C)c1=O`, the hERG blockade is 13.2%.

With `CC1=NN(C(=O)c2ccncc2)C(=O)C1N=Nc1ccc2ccccc2c1` (stereo not given), the hERG blockade is 21.5% (active).

As to `O=C(O)CC(CC(=O)O)C(=O)O`, the hERG blockade was 15.6%.

Turning to `CNc1ncnc(Sc2nc(N)nc3nc[nH]c23)c1[N+](=O)[O-]`, the hERG blockade is -10.6%.

On to `O=C(O)c1cccc(N=Nc2c(S(=O)(=O)O)ccc3c2C(=O)c2ccccc2C3=O)c1O`, for which the hERG blockade is 6.27%.

On to `COc1cc(N=Nc2cccc(S(N)(=O)=O)c2)c2ccccc2c1N`, for which the hERG blockade is 70.8% (active).

As to `Nc1nc2c(ncn2C2C=CC(CO)C2)c(=O)[nH]1` (stereo not given), the hERG blockade is 1.77%.

As to `CC(O)(CNS(=O)(=O)c1ccccc1)c1ccccc1` (stereo not given), the hERG blockade is -5.67%.

In the case of `Cn1c(=O)c2[nH]c(CCCCc3nc4c([nH]3)c(=O)n(C)c(=S)n4C)nc2n(C)c1=S`, the hERG blockade is -1.88%.

For the origin of these results see PubChem BioAssay AID376 (PDSP, 2006).
